Screens (PubChem)
Cycloheximide cs – affects cycloheximide protein synthesis inhibition readout, counter-screen; AID 2314; cell reporter, cycloheximide protein synthesis inhibition counterscreen; max response, %; hit rate 12% among 300,000; in the data active means max response mostly above about 13%, no sharp cut-off; inactive means mostly below about 14%; further: read at 38.3 µM for the half of the compounds with a filed dose; 0% is about no effect
MARV entry inh – Marburg virus entry inhibition; AID 540276; Potency, µM (titrated, usually from 37.8 µM), without a hit: at the top dose activity change, negative = inhibition, most hits filed as inhibitors; Marburg virus pseudotyped entry inhibition, cell reporter; hit rate 1.8% among 300,000; calls by dose curve; tested in HEK293 cells; further: potency means the concentration at half of the fitted maximal effect; on the % scale 0 is the no-effect control and ±100 the full control effect
FMDV inh – antivirals against foot and mouth disease virus | FMDV antiviral cell-based qHTS | Potency, µM (titrated, usually from 57.9 µM), for the others: at the highest dose activity change, negative = inhibition, usual class: inhibitors | hit rate 1.2% among 410,000 | AID 1159524; calls by dose curve; tested in HEK293T cells; further: read-out not given here; potency means the concentration at half of the fitted maximal effect; on the % scale 0 is the no-effect control and ±100 the full control effect; nearly all actives have a fitted effect of over 45% in size
LASV entry inh – Lassa virus entry inhibition. hit rate 1.2% among 300,000. Lassa virus pseudotype entry inhibition, cell reporter. Potency, µM (titrated, usually from 37.9 µM), inactives show at the top dose activity change, negative = inhibition, most hits filed as inhibitors. AID 540256; calls by dose curve; tested in HEK293 cells; further: potency means the concentration at half of the fitted maximal effect; on the % scale 0 is the no-effect control and ±100 the full control effect; nearly all actives have a fitted effect of over 50% in size
Shiga inhibitor – inhibitors of Shiga toxin in Vero cells; Vero cells, Shiga toxin protein synthesis inhibition reporter; inhibition, % at 38.7 µM; hit rate 9.2% among 290,000; AID 2315; in the data active means inhibition mostly above about 28%, no sharp cut-off; inactive means mostly below about 43%; further: 0% is about no effect
HCV inh – HCV inhibition; AID 651820; Potency, µM (top dose mostly 41.8 µM), inactives show at the top dose activity change, negative = inhibition, actives largely listed as inhibitors; Huh7.5.1 HCVcc-Cre infection, luciferase reporter, 44 h; hit rate 3.4% among 340,000; active means well fitted inhibition curve with a large enough effect; inconclusive means small, poorly fitted or top-dose-only effect, or another doubt; inactive means no such curve, though single readings can be large or run the other way; further: potency means the concentration at half of the fitted maximal effect; on the % scale 0 is the no-effect control and ±100 the full control effect
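Cells seeded at 1,000/well and cultured 4 h, then compounds added followed by HCVcc-Cre virus (~0.5 moi). After 44 h further culture, luciferase substrate was added, plates held 15 min at room temperature, and luminescence read for 15 sec.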
* marks the source's active call; other numbers are inactive results; [ ] = remark or other dose. The list is not random: actives were taken first. Their share in the collection is about 13%.

O=C(CSc1nnc(C2CC2)n1C1CC1)Nc1cccc(Br)c1 was read as FMDV inh 0.4% and HCV inh -15.5%.
For Cc1ccc(Cc2cnc(NC(=O)c3ccco3)s2)cc1 the results were Cycloheximide cs 34.8*, MARV entry inh inconclusive, LASV entry inh inconclusive, Shiga inhibitor 66.7* and HCV inh inconclusive.
`CC1(C)OC(=O)N(c2ccccc2)C12C=Cc1cc(Br)ccc1O2` (stereo unspecified) gave Cycloheximide cs -2.5, MARV entry inh 18.3µM*, FMDV inh inconclusive, LASV entry inh -11.3%, Shiga inhibitor -13.3 and HCV inh inconclusive.
Cc1nc(C(=O)Nc2ccccc2)sc1C1(C)CC(c2cccnc2)=NO1 (stereo unspecified) was read as Cycloheximide cs 25.2*, FMDV inh 15.6%, Shiga inhibitor 41.7* and HCV inh -21.0%.
Screening O=[N+]([O-])c1cccc(-c2cnc3ccccc3n2)c1 returned Cycloheximide cs 24.1*, FMDV inh 0.0%, Shiga inhibitor 63.3* and HCV inh 5.3%.
Screening O=C(Nc1ccccc1)c1ccc(NCCN2CCOCC2)c(S(=O)(=O)N2CCOCC2)c1 returned Cycloheximide cs -2.4, MARV entry inh 13.4%, FMDV inh -3.1%, LASV entry inh inconclusive, Shiga inhibitor -7.8 and HCV inh -3.5%.
Screening CCCC(=O)Nc1nc(CC(=O)OCC)cs1 returned Cycloheximide cs 21.0, MARV entry inh 21.1%[46.1 µM], FMDV inh 9.3%, LASV entry inh 7.1%, Shiga inhibitor -0.8 and HCV inh 7.6%.
Screening Cc1nn(CC2CCCCC2)c(N)c1-c1ccccc1 returned Cycloheximide cs 44.1*, MARV entry inh 8.6%, FMDV inh 35.4%, LASV entry inh 20.6%, Shiga inhibitor 64.5* and HCV inh 3.9%.
`CC1(C(=O)OCC(=O)Nc2ccccc2Cl)CC1(Cl)Cl` (stereo unspecified) gave Cycloheximide cs 17.7*, MARV entry inh 5.9%[46.1 µM], FMDV inh -4.8%, LASV entry inh inconclusive, Shiga inhibitor 62.3* and HCV inh -2.3%.
O=C(N/C(=C/c1ccc2c(c1)OCO2)C(=O)N1CCOCC1)c1cccs1 was read as Cycloheximide cs -1.4, MARV entry inh 7.6%, FMDV inh 43.5%, LASV entry inh -0.8%, Shiga inhibitor -11.4 and HCV inh -0.3%.
CCn1c(CNC(=O)C2CCCCC2)cc2cc(C)ccc21 was read as Cycloheximide cs -4.8, MARV entry inh inconclusive, FMDV inh -6.3%, LASV entry inh 11.9%[46.1 µM], Shiga inhibitor 12.1 and HCV inh 23.3%.
`CCN1C/C(=C/c2cccc([N+](=O)[O-])c2)C(=O)/C(=C/c2cccc([N+](=O)[O-])c2)C1` gave Cycloheximide cs -6.6, MARV entry inh 14.6µM*, FMDV inh 3.55µM*, LASV entry inh 2.82µM*, Shiga inhibitor 1.4 and HCV inh inconclusive.
For CSc1nc2ccc(NS(=O)(=O)c3cccc(Cl)c3Cl)cc2s1 the results were Cycloheximide cs 16.5*, MARV entry inh 8.1%, FMDV inh 1.8%, LASV entry inh 8.3%, Shiga inhibitor 18.0 and HCV inh 17.3%.
For COc1ccc(/C=C/c2nnc(NC(=O)c3ccco3)s2)cc1 the results were Cycloheximide cs 8.9, FMDV inh 37.9%, Shiga inhibitor 40.7 and HCV inh -26.1%.
`Cc1ccccc1OCCC(=O)N(Cc1ccccc1)c1c(N)n(Cc2ccccc2)c(=O)[nH]c1=O` gave Cycloheximide cs -2.6, MARV entry inh 3.7%, FMDV inh 0.0%, LASV entry inh 11.2µM*, Shiga inhibitor 2.1 and HCV inh inconclusive.
Screening c1ccc(CCc2ccccc2-c2nc(-c3cccnc3)no2)cc1 returned Cycloheximide cs 3.5, MARV entry inh inconclusive, FMDV inh inconclusive, LASV entry inh -13.9%, Shiga inhibitor -9.0 and HCV inh 7.08µM*.
For COc1cc(/C=C2/C(=N)N3N=C(C(C)C)SC3=NC2=O)ccc1OS(=O)(=O)c1ccccc1 the results were Cycloheximide cs 8.7*, MARV entry inh inconclusive, FMDV inh -5.1%, LASV entry inh 2.4%[46.1 µM], Shiga inhibitor 49.3 and HCV inh 7.5%.
For C=CCN(c1ccc(OC)cc1)S(=O)(=O)c1ccc(Cl)c(C(=O)OCC(=O)NC2CC2)c1 the results were Cycloheximide cs -2.4, MARV entry inh 20.9%[46.1 µM], FMDV inh -2.7%, LASV entry inh 21.4%, Shiga inhibitor -4.5 and HCV inh -9.6%.
For Cc1ccc(C(=O)Nc2cccc(S(=O)(=O)N3CCCCC3)c2)cc1[N+](=O)[O-] the results were FMDV inh inconclusive and HCV inh 7.08µM*.
